# Columns and labels:
# Conditions in all cases: concentration: 1 μM, replicates: in singlicate; n = 1
# [1] = system: MYO3A
# [2] = system: MYO3B
# [3] = system: T1, NDR1
# T1 construct: gene STK38
# [4] = system: NDR2
# [5] = system: NEK10
# [6] = system: NEK11
# [7] = system: NEK1
# [8] = system: NEK2
# [9] = system: NEK3
# [10] = system: NEK4
# [11] = system: NEK5
# [12] = system: NEK6
# [13] = system: NEK7
# [14] = system: NEK9
# [15] = system: T2, NIK
# T2 construct: gene MAP3K14
# [16] = system: T3, NIM1
# T3 construct: gene MGC42105
# [17] = system: NLK
# [18] = system: T4, OSR1
# T4 construct: gene OXSR1
# [19] = system: PAK1
# [20] = system: PAK2
# 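Note: KINOMEscan kinase panel screen.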
Compound,%Inh [1] [%],%Inh [2] [%],%Inh [3] [%],%Inh [4] [%],%Inh [5] [%],%Inh [6] [%],%Inh [7] [%],%Inh [8] [%],%Inh [9] [%],%Inh [10] [%],%Inh [11] [%],%Inh [12] [%],%Inh [13] [%],%Inh [14] [%],%Inh [15] [%],%Inh [16] [%],%Inh [17] [%],%Inh [18] [%],%Inh [19] [%],%Inh [20] [%]
COc1ccc(Nc2nccc(-c3ccc(NC(=O)c4cc5cc(F)ccc5[nH]4)cc3)n2)cc1 [GSK1229496],0,0,7,2,0,17,0,0,0,0,14,0,0,0,30,0,23,8,0,0
CNCc1ccc2nc(NC(=O)c3ccc(C(C)(C)C)cc3)cn2c1,2,0,34,3,20,34,28,2,18,7,0,2,10,3,28,3,1,22,7,26
COc1ccc2cc(-c3nc(-c4ccccc4C(C)C)[nH]c3-c3ccncc3)ccc2c1 [SB-660566],0,0,18,0,45,4,41,0,0,15,0,2,0,4,0,13,29,3,25,28
O=c1cc(N2CCOCC2)nc2n(Cc3ccccc3F)ccn12 [GSK2297428],13,0,34,0,1,0,0,0,0,0,0,0,0,0,0,2,0,0,21,0
O=c1cc(N2CCOCC2)nc2n(Cc3cccc(Cl)c3Cl)c3ccccc3n12 [GSK2299009],0,6,33,0,9,0,0,14,3,8,30,4,20,24,0,2,25,11,0,5
CC(=O)c1c(C)c2cnc(Nc3ccc(N4CCNCC4)cn3)nc2n(C2CCCC2)c1=O,11,0,0,0,13,0,0,0,36,0,1,0,0,0,3,0,29,0,0,0
O=C(Nc1n[nH]c2nc(-c3ccco3)c(Br)cc12)C1CCN(Cc2ccccc2)C1.O=C(O)[C@H](O)[C@@H](O)C(=O)O (stereo not drawn) [SB-742034],17,7,8,17,0,1,0,5,47,8,0,1,11,0,0,0,0,5,3,35
COc1ccc(-c2coc3ccc(-c4nnc(C)o4)cc23)cc1,0,12,8,9,47,0,0,0,21,17,0,0,0,0,0,0,0,1,23,0
COc1cc2ncnc(Nc3cccc(Br)c3)c2cc1OC.Cl [GI230329],20,0,26,12,21,41,0,0,6,0,11,0,0,4,29,26,33,16,29,20
COc1cccc(NC(=O)Nc2ccc(C)c(-c3ccc(C(=O)Nc4ccncc4)cc3)c2)c1 [GSK1398474],0,0,51,0,47,0,25,0,7,15,2,3,0,12,0,0,30,6,29,16
CS(=O)(=O)CCNCc1nc(-c2ccc3ncnc(Nc4ccc(OCc5ccccc5)c(Cl)c4)c3c2)cs1.Cl [GW582764],30,0,0,0,11,12,0,3,0,9,0,0,0,0,4,38,0,2,15,19
Nc1ncnc2occ(-c3ccc4c(c3)CCN4C(=O)Cc3cc(F)ccc3F)c12 [GSK2645446],26,0,11,0,1,2,0,70,0,0,22,0,0,4,17,8,0,0,0,4
Cc1cccc2c(-c3ccncn3)c(-c3ccc(F)cc3)nn12 [GW515532],0,0,0,0,0,0,0,23,0,0,0,0,0,5,1,14,44,10,13,8
Cc1ccc(NC(=O)Nc2ccccc2)cc1-c1ccc(C(=O)Nc2ccncc2)cc1 [GSK1398471],0,0,24,0,10,0,15,0,0,0,4,0,0,23,0,0,51,14,20,13
Fc1ccc(-c2nc[nH]c2-c2ccncc2)cc1 [SB-217360],0,6,30,9,24,0,0,0,11,0,0,0,0,0,20,4,49,0,23,25
Cn1cnc2c(N)ncnc21 [SKF-97623],2,15,0,3,0,0,0,0,19,0,0,0,0,0,41,3,0,0,3,5
COc1ccc(Nc2nccc(N3CCC(NC(=O)C(C)c4ccc(Cl)cc4)CC3)n2)cc1 (stereo not drawn) [GSK1379812],24,0,39,0,43,0,0,4,53,0,54,55,0,10,0,11,35,0,21,15
Fc1ccc(-c2nc3n(c2-c2ccncc2)CCS3)cc1 [GI98581],12,0,0,0,14,9,0,0,6,38,8,6,0,8,2,10,64,5,0,6
COc1nccc(-c2c(-c3ccc(F)cc3)ncn2CCCN2CCOCC2)n1 [SB-282852],5,0,16,0,0,2,0,0,29,0,0,0,0,0,18,34,0,0,0,0
CCn1c(-c2c(N)noc2C)nc2cnccc21 [SB-737856],16,0,0,0,8,0,73,1,14,21,0,0,2,0,3,36,0,4,27,32
CN1c2ccc(-c3ccc(C(N)=O)cc3)cc2-c2[nH]ncc2S1(=O)=O,0,11,26,3,0,0,0,0,35,0,0,0,0,0,12,0,8,0,11,22
